Results: PubChem BioAssay (NCATS)
Inconclusive results are not listed. Active and inactive are the calls of the source. The call rests on the fitted dose curve; in most records, active means well fitted inhibition curve with a large enough effect; inconclusive means small, poorly fitted or top-dose-only effect; inactive means flat fitted curve, though single readings scatter. Where a SMILES comes first, the peptide text is derived from it. The star is where a group is joined. βNA = c1ccc2cc(N*)ccc2c1; Cbz = O=C(OCc1ccccc1)*

Tests used:
CRL-7250 = normal cell line; assay: Cytotoxic Profiling of Annotated Libraries Using Quantitative High-Throughput Screening (AID 1296008); details: Five cell lines viability, CellTiter-Glo ATP luminescence, 48-72 h; max response: hits give low values; on max response: on the % scale 0 is the no-effect control and ±100 the full control effect
In short: (§1)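 Cells exposed to compounds for 48 or 72 hr at 37 degrees Celsius. Viability read as ATP-coupled luminescence with CellTiter-Glo after 10 min at room temperature.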

HEK293 = assay: as above; details: Five cell lines viability, CellTiter-Glo ATP luminescence, 48-72 h; max response: hits give low values
In short: as §1

HaCat [1] = assay: as above; details: Five cell lines viability, CellTiter-Glo ATP luminescence, 48-72 h; max response: hits give low values
In short: as §1

KB-3-1 = assay: as above; details: Five cell lines viability, CellTiter-Glo ATP luminescence, 48-72 h; max response: hits give low values
In short: as §1

NIH3T3 = assay: as above; details: Five cell lines viability, CellTiter-Glo ATP luminescence, 48-72 h; max response: hits give low values
In short: as §1

HACAT [2] = assay: qHTS assay to identify novel small-molecules to repurpose for Merkel cell carcinoma treatment (AID 1296009); details: MCC and control cell lines, CellTiter-Glo viability, 72 h; at 44.8 µM (top of the series) unless noted
In short: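 Cells were treated for 72 hr at 37 degree celsius with compounds in 8- or 11-point dose response. Viability was read by CellTiter-Glo luminescence, normalized to no-cell (cytotoxicity) and DMSO controls.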

Measured: max response
Further: nearly all actives have a fitted effect of over 60% in size.

O=C(/C=C/c1ccc(O)cc1)O[C@H]1[C@H](OC2CCCCC2O)O[C@H](CO)[C@@H](O)[C@@H]1O (some centres not stated)
inactive: CRL-7250 -2.64% | HEK293 2.98% | HaCat [1] | KB-3-1 5.56% | NIH3T3 | HACAT [2] inactive [at 17.4 µM]

COc1ccc(OC2OC(CO[C@@H]3O[C@@H](C)[C@H](O)[C@@H](O)[C@H]3O)C(O)C(O)C2O)cc1OC (some centres not stated)
inactive: CRL-7250 3.33% | HEK293 -0.0887% | HaCat [1] | KB-3-1 5.53% | NIH3T3 | HACAT [2] inactive [at 17.4 µM]

CC1(C)CC[C@]2(C(=O)O[C@@H]3O[C@H](CO)[C@@H](O)[C@H](O)[C@H]3O)CC[C@]3(C)C(=CCC4[C@@]5(C)CC[C@H](O[C@@H]6O[C@H](C(=O)O)[C@@H](O[C@@H]7O[C@H](CO)[C@@H](O)[C@H](O)[C@H]7O)[C@H](O)[C@H]6O)C(C)(C)C5CC[C@]43C)C2C1 (some centres not stated)
inactive: CRL-7250 -9.08% | HEK293 3.3% | HaCat [1] | KB-3-1 | NIH3T3 3.38% | HACAT [2] inactive [at 9.27 µM]

C=CCc1cc(OC)c(OC(C)C(O)c2ccc(O)c(OC)c2)c(OC)c1 (configuration not stated)
inactive: CRL-7250 -6.23% | HEK293 0.874% | HaCat [1] | KB-3-1 -7.75% | NIH3T3 -6.43% | HACAT [2]

CCCCC(=O)N1c2ccccc2NC2=C(C(=O)CCC2)C1c1ccccc1Cl (configuration not stated)
inactive: CRL-7250 | HEK293 -3.83% | HaCat [1] | KB-3-1 6.63% | NIH3T3 -4.77% | HACAT [2]

COc1ccc(/C=C/C(=O)O[C@@H]2[C@@H](O[C@@H]3O[C@H](CO)[C@@H](O)[C@H](O)[C@H]3O)[C@@H](O)[C@H](O[C@H]3C4C=CO[C@@H](O[C@@H]5O[C@H](CO)[C@@H](O)[C@H](O)[C@H]5O)C4[C@@]4(CO)O[C@@H]34)O[C@H]2C)cc1 (some centres not stated)
inactive: CRL-7250 -8.31% | HEK293 -3.69% | HaCat [1] | KB-3-1 -1.62% | NIH3T3 | HACAT [2] inactive [at 9.27 µM]

COc1cc(O)c(C(=O)O)c(CCc2ccccc2)c1
inactive: CRL-7250 -1.14% | HEK293 -6.57% | HaCat [1] | KB-3-1 9.04% | NIH3T3 -0.163% | HACAT [2]

C[C@@H]1O[C@@H](O[C@H]2[C@H](O)[C@@H](O)[C@H](OC(=O)[C@]34CCC(C)(C)C[C@H]3C3=CCC5[C@@]6(C)CC[C@H](O[C@@H]7O[C@H](C(=O)O)[C@@H](O)[C@H](O)[C@H]7O)C(C)(C)C6CC[C@@]5(C)[C@]3(C)CC4)O[C@@H]2CO)[C@H](O)[C@H](O)[C@H]1O (some centres not stated)
inactive: CRL-7250 | HEK293 -4.26% | HaCat [1] | KB-3-1 -0.526% | NIH3T3 -1.98% | HACAT [2] inactive [at 9.27 µM]

CC1C2=CC(=O)OC2(O)CC2C1C(OC(=O)c1ccccc1)C(OC(=O)c1ccccc1)C1(O)C2(C)CCC(O)C1(C)C(=O)O (configuration not stated)
inactive: CRL-7250 -2.75% | HEK293 3.81% | HaCat [1] | KB-3-1 -1.08% | NIH3T3 -2.68% | HACAT [2] inactive [at 17.4 µM]

COC(=O)C1(C)CCCC2(C)c3ccc(C(C)C)cc3C(O)C(O)C12 (configuration not stated)
inactive: CRL-7250 -3.44% | HEK293 -25.7% | HaCat [1] | KB-3-1 | NIH3T3 | HACAT [2]

CC1(C)CC[C@]2(C(=O)O)CC[C@]3(C)C(=CCC4[C@@]5(C)CC[C@H](O[C@@H]6O[C@H](C(=O)O)[C@@H](O)[C@H](O[C@@H]7O[C@H](CO)[C@H](O)[C@H](O)[C@H]7O)[C@H]6O[C@@H]6O[C@H](CO)[C@@H](O)[C@H](O)[C@H]6O)C(C)(C)C5CC[C@]43C)[C@@H]2C1 (some centres not stated)
inactive: CRL-7250 3.2% | HEK293 -6.56% | HaCat [1] | KB-3-1 | NIH3T3 | HACAT [2] inactive [at 4.96 µM]

COCc1c(O)c(C(=O)O)c(C)c2c1OC(=O)c1c(C)cc(O)c(CO)c1O2
inactive: CRL-7250 0.001% | HEK293 -3.82% | HaCat [1] | KB-3-1 | NIH3T3 | HACAT [2]

CC(C)CC(NC(=O)OCc1ccccc1)C(=O)NC(CC(C)C)C(=O)NC(CCC(=O)O)C(=O)Nc1ccc2ccccc2c1 (stereo not drawn) (Cbz-Leu-Leu-Glu-βNA; configuration not given here)
inactive: CRL-7250 -12.3% | HEK293 -0.688% | HaCat [1] | KB-3-1 | NIH3T3 | HACAT [2]

CC(=O)OCC(Cc1ccccc1)NC(=O)C(Cc1ccccc1)NC(=O)c1ccccc1 (configuration not stated)
inactive: CRL-7250 | HEK293 -2.31% | HaCat [1] | KB-3-1 -0.456% | NIH3T3 | HACAT [2] inactive [at 17.4 µM]

CC/C=C\C(O)C(O)C1=C(C)C(=O)C2(O1)C(=O)NC(OC)(C(=O)c1ccccc1)C2O (configuration not stated)
inactive: CRL-7250 | HEK293 -0.178% | HaCat [1] | KB-3-1 7.12% | NIH3T3 -1.62% | HACAT [2] inactive [at 17.4 µM]

CC1(C(=O)O)CC[C@]2(C(=O)OC3OC(CO)C(O)C(O)C3O)CC[C@]3(C)C(=CCC4[C@@]5(C)CC[C@H](OC6OCC(O)C(O)C6OC6OC(CO)C(O)C(O)C6O)C(C)(C)C5CC[C@]43C)C2C1 (some centres not stated)
inactive: CRL-7250 0.0336% | HEK293 -7.14% | HaCat [1] | KB-3-1 | NIH3T3 0.38% | HACAT [2] inactive [at 9.27 µM]

C=CC(C)(O)CC/C=C(\C)C(=O)O[C@@H]1[C@@H](O)[C@H](OC(C)(C=C)CC/C=C(\C)C(=O)O[C@@H]2O[C@H](CO)[C@@H](O)[C@H](O)[C@H]2O)O[C@H](CO)[C@H]1OC(=O)/C(C)=C/CCC(C)(O)C=C (some centres not stated)
inactive: CRL-7250 1.38% | HEK293 -3.95% | HaCat [1] | KB-3-1 | NIH3T3 1.18% | HACAT [2] inactive [at 9.27 µM]

COc1cc(O)cc(C)c1C(=O)OC1C(CO)OC(n2ccc(=O)[nH]c2=O)C1OC(C)=O (configuration not stated)
inactive: CRL-7250 | HEK293 2.97% | HaCat [1] | KB-3-1 8.59% | NIH3T3 -1.67% | HACAT [2] inactive [at 17.4 µM]

CCOc1nc2c(N)ncnc2n1CC
inactive: CRL-7250 | HEK293 3.9% | HaCat [1] | KB-3-1 5.09% | NIH3T3 3.41% | HACAT [2]

CC1C(=O)OCC2=CC[N+]3([O-])CCC(OC(=O)C(C)(O)C1(C)O)C23 (configuration not stated)
inactive: CRL-7250 2.6% | HEK293 3.51% | HaCat [1] | KB-3-1 7.03% | NIH3T3 | HACAT [2]

COc1cc(C)c(C(=O)O[C@@H]2[C@H](O)[C@@H](CO)O[C@H]2n2ccc(=O)[nH]c2=O)c(OC)c1
inactive: CRL-7250 | HEK293 3.08% | HaCat [1] | KB-3-1 | NIH3T3 2.52% | HACAT [2] inactive [at 17.4 µM]

CCC(C)/C=C(C)/C=C/C1=CC2=C(Cl)C(=O)C(C)(OC(C)=O)C(=O)C2=CN1C(CC(=O)O)C(=O)O (configuration not stated)
inactive: CRL-7250 4.26% | HEK293 4.62% | HaCat [1] | KB-3-1 7.58% | NIH3T3 -16.9% | HACAT [2] inactive [at 17.4 µM]

C[C@@H]1O[C@@H](OC2C(CO)OC(OCC3OC(OC(=O)[C@]45CCC(C)(C)CC4C4=CCC6[C@@]7(C)CC[C@@H](O)[C@](C)(C(=O)O)C7CC[C@@]6(C)[C@]4(C)CC5)C(O)C(O)C3O)C(O)C2O)[C@H](O)[C@H](O)[C@H]1O (some centres not stated)
inactive: CRL-7250 | HEK293 2.84% | HaCat [1] | KB-3-1 -3.25% | NIH3T3 -0.476% | HACAT [2] inactive [at 9.27 µM]

COc1cc(-c2ccc(O)cc2)c(OC)c(O)c1C1=CC(=O)OC1CC(=O)O (configuration not stated)
inactive: CRL-7250 2.67% | HEK293 1.87% | HaCat [1] | KB-3-1 -5.37% | NIH3T3 | HACAT [2]

O=C(O)c1ccnc(-c2cc(C(=O)NCCc3ccccc3)ccn2)c1
inactive: CRL-7250 0.77% | HEK293 -13.9% | HaCat [1] | KB-3-1 6.53% | NIH3T3 -2.98% | HACAT [2]

COc1cc(C(=O)OC[C@H]2O[C@@H](OC(C)(C)C(=O)O)[C@H](O)[C@@H](O)[C@@H]2O)cc(OC)c1O
inactive: CRL-7250 -2.21% | HEK293 -6.34% | HaCat [1] | KB-3-1 | NIH3T3 | HACAT [2] inactive [at 17.4 µM]

CC1(C)C(=O)N2c3ccccc3C(O)(CC(C(=O)O)n3cnc4ccccc4c3=O)C2N1O (configuration not stated)
inactive: CRL-7250 0.472% | HEK293 -0.978% | HaCat [1] | KB-3-1 4.14% | NIH3T3 1.17% | HACAT [2] inactive [at 17.4 µM]

C[C@@H]1O[C@@H](O[C@H]2[C@@H]3C=CO[C@@H](O[C@@H]4O[C@H](CO)[C@@H](O)[C@H](O)[C@H]4O)[C@@H]3[C@@]3(CO)O[C@@H]23)[C@H](O)[C@H](OC(=O)/C=C/c2ccc(O)cc2)[C@H]1OC(=O)/C=C/c1ccc(O)cc1
inactive: CRL-7250 4.25% | HEK293 -0.28% | HaCat [1] | KB-3-1 2.65% | NIH3T3 -10.1% | HACAT [2] inactive [at 17.4 µM]

CC(=O)O[C@H]1[C@H](OC(=O)C(C)C)[C@]2(C)OC3(CC[C@]2(C)[C@H]2CCC[C@]4(CO4)[C@]12C)COC(=O)C3 (some centres not stated)
inactive: CRL-7250 -5.19% | HEK293 -0.769% | HaCat [1] | KB-3-1 4.61% | NIH3T3 -0.316% | HACAT [2] inactive [at 17.4 µM]

COc1cc(CO)cc(OC)c1O[C@@H]1O[C@H](CO)[C@@H](O)[C@H](O)[C@H]1O
inactive: CRL-7250 -11.4% | HEK293 -2.97% | HaCat [1] | KB-3-1 4.69% | NIH3T3 | HACAT [2]

C/C=C1\[C@H](O[C@@H]2O[C@H](CO)[C@@H](O)[C@H](O)[C@H]2O)OC=C(C(=O)O)[C@H]1CC(=O)OCCc1ccc(O)cc1
inactive: CRL-7250 -6.03% | HEK293 -5.51% | HaCat [1] | KB-3-1 -0.266% | NIH3T3 | HACAT [2] inactive [at 17.4 µM]

CC(C)c1ccc2c(c1)C(O)CC1C(C)(C(=O)O)CCCC21C (configuration not stated)
inactive: CRL-7250 -4.34% | HEK293 2.95% | HaCat [1] | KB-3-1 -15.9% | NIH3T3 -2.12% | HACAT [2]
